Laboratory results: PubChem BioAssay (Tox21)
Results filed as inconclusive are left out. Active and inactive are the calls of the source. Unless noted, the call rests on the fitted dose curve; in most records, active means well fitted curve in the direction sought with a large enough effect in the repeat runs; inconclusive means weak or mixed curves; inactive means no such curve, though single readings can be large; an effect the other way counts as inactive or inconclusive.

Columns and labels:
[1] = qHTS assay to identify small molecule antagonists of the glucocorticoid receptor (GR) signaling pathway - cell viability counter screen (AID 720693); further: nearly all actives have a fitted effect of over 55% in size
[2] = qHTS assay for identifying genotoxic compounds that show differential cytotoxicity against isogenic chicken DT40 cell lines with known DNA damage response pathways - Rev3 mutant cell line (AID 743014); further: nearly all actives have a fitted effect of over 55% in size; further: potency means the concentration at half of the fitted maximal effect
[3] = qHTS assay for identifying genotoxic compounds that show differential cytotoxicity against isogenic chicken DT40 cell lines with known DNA damage response pathways - Rad54/Ku70 mutant cell line (AID 743015); further: nearly all actives have a fitted effect of over 60% in size; further: potency means the concentration at half of the fitted maximal effect
[4] = target: Androgen receptor (Homo sapiens) (UniProt P10275); assay: qHTS assay to identify small molecule antagonists of the androgen receptor (AR) signaling pathway (AID 743035; active means well fitted inhibition curve with a large enough effect in the signal ratio in the repeat runs, not every such curve was filed as active; the % refers to the signal ratio; further: potency means the concentration at half of the fitted maximal effect)
Chain of Androgen receptor (Homo sapiens) (P10275 whole entry, looked up): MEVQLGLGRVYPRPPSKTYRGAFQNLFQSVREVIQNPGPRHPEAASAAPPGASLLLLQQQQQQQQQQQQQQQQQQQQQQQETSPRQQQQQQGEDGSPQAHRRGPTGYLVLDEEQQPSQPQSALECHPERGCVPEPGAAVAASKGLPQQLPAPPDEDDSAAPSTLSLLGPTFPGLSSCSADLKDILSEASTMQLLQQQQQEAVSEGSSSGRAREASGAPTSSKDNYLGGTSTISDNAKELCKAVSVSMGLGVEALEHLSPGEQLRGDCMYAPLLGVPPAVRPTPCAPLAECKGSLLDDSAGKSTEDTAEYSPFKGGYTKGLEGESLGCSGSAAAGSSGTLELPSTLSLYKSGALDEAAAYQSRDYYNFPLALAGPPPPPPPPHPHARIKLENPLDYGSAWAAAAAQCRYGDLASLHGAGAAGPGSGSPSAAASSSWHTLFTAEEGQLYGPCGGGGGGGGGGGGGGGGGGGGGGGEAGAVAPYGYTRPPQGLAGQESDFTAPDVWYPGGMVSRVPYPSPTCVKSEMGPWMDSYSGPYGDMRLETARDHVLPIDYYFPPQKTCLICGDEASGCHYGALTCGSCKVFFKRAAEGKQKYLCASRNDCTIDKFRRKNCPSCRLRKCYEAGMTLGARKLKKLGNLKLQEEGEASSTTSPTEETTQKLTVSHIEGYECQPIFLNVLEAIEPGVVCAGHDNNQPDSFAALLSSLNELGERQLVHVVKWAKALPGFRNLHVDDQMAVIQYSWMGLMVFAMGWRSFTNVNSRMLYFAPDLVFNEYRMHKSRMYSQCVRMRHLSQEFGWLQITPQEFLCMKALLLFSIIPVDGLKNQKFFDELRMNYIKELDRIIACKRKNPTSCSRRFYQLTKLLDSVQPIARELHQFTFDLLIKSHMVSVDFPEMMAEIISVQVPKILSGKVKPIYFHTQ
How it was run: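 Steps: seed AR-UAS-bla GripTite HEK293 cells, incubate 4 h at 37C; pin in test compound, then add agonist R1881; incubate 16 h at 37C; add LiveBLAzer B/G FRET substrate, 2 h at room temperature; read fluorescence.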

[5] = target: Androgen receptor (Homo sapiens) (UniProt P10275); assay: qHTS assay to identify small molecule agonists of the androgen receptor (AR) signaling pathway (AID 743036; active means well fitted activation curve with a large enough effect in the signal ratio in the repeat runs, with a control signal flat, not every such curve was filed as active; the % refers to the signal ratio; further: potency means the concentration at half of the fitted maximal effect)
How it was run: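 Screening used 2,000 AR-bla HEK293 cells per well, treated 16 h at 37C with test compounds in DMSO alongside positive and DMSO-only controls; beta-lactamase activity was then read by LiveBLAzer B/G FRET fluorescence after 2 h at room temperature.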

[6] = target: Androgen receptor (Homo sapiens) (UniProt P10275); assay: qHTS assay to identify small molecule agonists of the androgen receptor (AR) signaling pathway using the MDA cell line (AID 743040; further: nearly all actives have a fitted effect of over 20% in size; further: potency means the concentration at half of the fitted maximal effect)
How it was run: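 Agonist activity is measured as luciferase luminescence in human MDA-kb2 cells whose MMTV reporter responds to both AR and GR. Compounds in DMSO incubate 16 h at 37C, 0% CO2, and ONE-Glo is read after 30 min.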

[7] = qHTS assay to identify small molecule antagonists of the androgen receptor (AR) signaling pathway using the MDA cell line - cell viability counter screen (AID 743041; further: nearly all actives have a fitted effect of over 45% in size)
How it was run: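 qHTS viability read-out; MDA-kb2 AR-luc; R1881-stimulated; 16 h exposure at 37C, 0% CO2; CellTiter-Fluor, 30 min; fluorescence intensity.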

[8] = target: Androgen receptor (Homo sapiens) (UniProt P10275); assay: qHTS assay to identify small molecule antagonists of the androgen receptor (AR) signaling pathway using the MDA cell line (AID 743042; further: nearly all actives have a fitted effect of over 55% in size)
How it was run: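 MDA-kb2 cells (human breast carcinoma, stably carrying an MMTV-luciferase reporter responsive to AR and GR) were plated at 3,000 cells/well and preincubated 5 hr at 37C, then given compound plus R1881 agonist for 16 h. ONE-Glo luminescence was read.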

[9] = qHTS assay to identify small molecule antagonists of the androgen receptor (AR) signaling pathway - cell viability counter screen (AID 743033; further: nearly all actives have a fitted effect of over 45% in size)
[10] = qHTS assay for identifying genotoxic compounds that show differential cytotoxicity against isogenic chicken DT40 cell lines with known DNA damage response pathways - wild type cell line (AID 743012); further: potency means the concentration at half of the fitted maximal effect; nearly all actives have a fitted effect of over 60% in size
How it was run: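 Cytotoxicity in repair-proficient parental chicken DT40 cells serves as the comparator for Rad54/Ku70- and Rev3-deficient lines. Cells were exposed to compounds for 40 h at 37 C/5% CO2, and ATP-based luminescence (CellTiter-Glo) measured viability.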

Measured: Potency

CCCCCCCCCCCCOCCCN
not listed: [9] | [10]
inactive: all other assays above

CC(C)(S)[C@@H](N)C(=O)O
inactive: [1] | [2] | [3] | [9] | [7]

O=C(O)c1cc(N=Nc2ccc(O)c(C(=O)O)c2)ccc1O
not listed: [2] | [7] | [10]
inactive: all other assays above

[O]=[Bi][O]C(=O)[O][Bi]=[O]
inactive: [1] | [2] | [7]

C[N+]1(C)[C@@H]2CC(OC(=O)C(O)(c3cccs3)c3cccs3)C[C@H]1[C@@H]1O[C@@H]12 (stereo partly specified)
inactive: [1] | [2] | [3] | [7]

CN1CCN2c3ncccc3Cc3ccccc3C2C1 (stereo unspecified)
inactive: [1] | [2] | [7]

C=C1CC2C3CCC4=CC(=O)C=C[C@]4(C)[C@@]3(F)[C@@H](O)C[C@]2(C)[C@@]1(O)C(=O)COC(C)=O (stereo partly specified)
inactive: [1] | [3] | [9]

Cn1c(=O)c2c(ncn2CCOC(=O)C(C)(C)Oc2ccc(Cl)cc2)n(C)c1=O
inactive: [1] | [2] | [9] | [7]

CCC(=O)NS(=O)(=O)c1ccc(-c2c(-c3ccccc3)noc2C)cc1
inactive: [1] | [2] | [9]

CC(O)[C@H]1CC[C@H]2[C@@H]3CC[C@@H]4C[C@@H](O)CC[C@]4(C)[C@H]3CC[C@]12C (stereo partly specified)
inactive: [1] | [9] | [7]

c1ccc2cc(C3=NCCN3)ccc2c1
inactive: [1] | [9] | [7]
active: [3] 18800 nM

CC(C)(CO)[C@@H](O)C(=O)NCCCC(=O)O
not listed: [2] | [7] | [10]
inactive: all other assays above

C=Cc1c(C)c2cc3nc(cc4[nH]c(cc5nc(cc1[nH]2)C(C)=C5CCC(=O)OC)c(CCC(=O)O)c4C)[C@@]1(C)C3=CC=C(C(=O)OC)[C@H]1C(=O)OC
inactive: [1] | [9]

CNC(=O)[C@H](Cc1c[nH]c2ccccc12)NC(=O)[C@@H](CC(=O)NO)CC(C)C
active: [3] 33500 nM
inactive: [1] | [9] | [7]

CCOC(=O)Nc1ccc2c(c1)N(C(=O)CN(C)C)c1ccccc1CC2
inactive: [1] | [9]

CCC(=O)Oc1ccc2c(c1)CC[C@@H]1[C@@H]2CC[C@]2(C)[C@@H](OC(=O)CC)CC[C@@H]12
active: [5] 2390 nM | [6] 1190 nM
inactive: [1] | [7]

CC(C)CN(C[C@@H](O)[C@H](Cc1ccccc1)NC(=O)O[C@@H]1CCOC1)S(=O)(=O)c1ccc(N)cc1
active: [4] 26800 nM
not listed: [2] | [3] | [10]
inactive: all other assays above

O=C(O)[C@H](CC(=O)N1C[C@H]2CCCC[C@H]2C1)Cc1ccccc1
inactive: [1] | [3] | [9] | [7]

COc1ccc2c(c1)OC(C)(C)C(c1ccccc1)C2c1ccc(OCCN2CCCC2)cc1 (stereo unspecified)
active: [10] 3760 nM | [2] 5310 nM

COc1ccc(-c2noc(CC(=O)O)c2-c2ccc(OC)cc2)cc1
inactive: [1] | [3] | [9] | [7] | [8]

CC[C@@H](C(=O)O)[C@@H]1O[C@@H]([C@@H](C)[C@H](O)[C@H](C)C(=O)[C@H](CC)[C@H]2O[C@]3(C=C[C@@H](O)[C@]4(CC[C@@](C)([C@H]5CC[C@](O)(CC)[C@H](C)O5)O4)O3)[C@H](C)C[C@@H]2C)[C@@H](C)C[C@@H]1C
active: [10] 237 nM | [2] 168 nM | [3] 237 nM

C[C@@H]1CCC2[C@@H](C)[C@@H](O)O[C@@H]3O[C@@]4(C)CC[C@@H]1[C@@]23OO4 (stereo partly specified)
active: [10] 119 nM | [2] 133 nM | [3] 47.3 nM

CC(C)c1nc(N(C)S(C)(=O)=O)nc(-c2ccc(F)cc2)c1/C=C/C(O)CC(O)CC(=O)O (stereo unspecified)
inactive: [1] | [9] | [7]

NC(=O)OC[C@@H]1[C@H](NC(=O)/C(=N\OCC(=O)O)c2csc(N)n2)C(=O)N1S(=O)(=O)O
inactive: [1] | [3] | [9] | [7]

CCN(CC)CCOC(=O)c1cccnc1
inactive: [1] | [3] | [9] | [7]
